Measurements as given in PubChem BioAssay.
Calls of active or inactive are those of the source.

Columns and labels:
[1] = target: Albumin (Bos taurus) (UniProt P02769); assay: bovine serum albumin binders on microarray, profiling panel, artefact control for SMM control protein annotation, biochemical, small-molecule microarray, Alexa647 label, 635/667 nm fluorescence (AID 1118); conditions: BSA-A647 binding, fluorescence 635 nm, higher = more signal;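 further: score merges 667 nm emission intensity and signal-to-noise per printed compound spot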
[2] = small-molecule microarray binders of probe aXIP, primary screen, biochemical, NeuroSMM set, 635/667 nm fluorescence (AID 1119); conditions: higher = more signal, called active from +8 up or from −8 down;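 further: probe is the protein aXip251-270 applied at 1 µg/mL to compound-printed slides; binding of probe to printed compounds measured as 667 nm fluorescence plus signal to noise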
[3] = small-molecule binders of probe aNOTCH3, primary screen, biochemical, small-molecule microarray, 635/667 nm fluorescence (AID 1120); conditions: higher = more signal;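 further: probe is a biotin-tagged antibody raised against NOTCH3 rather than NOTCH3 protein; score merges spot fluorescence near 667 nm with spot signal to noise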
[4] = small-molecule binders of probe aNOTCH2, primary screen, biochemical, small-molecule microarray, 635/667 nm fluorescence (AID 1121); conditions: higher = more signal;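 further: score merges feature fluorescence read at 667 nm with its signal to noise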
[5] = target: Carbonic anhydrase 2 (Homo sapiens) (UniProt P00918); assay: CAII small-molecule binders, profiling panel, biochemical, small-molecule microarray, Alexa647-labelled CAII (AID 1122); conditions: CAII-A647 binding fluorescence, higher = more signal
[6] = COS7 lysate on small-molecule microarray, probe aHis, 635 nm (AID 1123); conditions: COS7 cell lysate, fluorescence, higher = more signal;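 further: z-score combines 667nm fluorescence intensity with signal-to-noise per printed compound spot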
[7] = compound binding in COS7 lysate, probe aLAP1, primary screen, cell lysate, small-molecule microarray (AID 1124); conditions: probe aLAP1, fluorescence, higher = more signal;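 further: lysate comes from COS7 cells expressing LAP1 and is applied at 0.3 µg/mL; score merges spot fluorescence near 667 nm with signal-to-noise over triplicate slides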
[8] = system: Sam68 (KHDRBS1); assay: Sam68 small-molecule binders, primary screen, biochemical, small-molecule microarray, 635 nm fluorescence (AID 1125); conditions: small-molecule microarray binding, higher = more signal;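 further: score merges 667 nm channel intensity with signal to noise over triplicate slides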
[9] = system: Chordin-like protein 2 (CHRDL2); assay: CHRDL2 small-molecule binders, primary screen, biochemical, small-molecule microarray, 635 nm fluorescence (AID 1126); conditions: small-molecule microarray binding, fluorescence 635 nm; higher = more signal;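 further: printed compound slides probed with Chrdl2 protein at 4 µg/mL for 1 h at 4 C; score merges 667 nm emission intensity with signal to noise over three replicate slides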
[10] = target: Concanavalin-A (Canavalia ensiformis) (UniProt P02866); assay: ConA small-molecule binders, primary screen, artefact control for SMM control protein annotation, biochemical, small-molecule microarray, Alexa647 label, 635 nm (AID 1127); conditions: ConA-A647 binding fluorescence, higher = more signal;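 further: z combines 667 nm emission intensity with signal-to-noise across three replicate slides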
[11] = anti-His antibody binders, primary screen, artefact control for SMM control protein annotation, biochemical, small-molecule microarray, 635 nm fluorescence (AID 1128); conditions: anti-His Alexa647 antibody binding, higher = more signal;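 further: score merges feature fluorescence with signal-to-noise for each printed compound spot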
[12] = system: Human papillomavirus type 1a E7 protein (residues 1-88); assay: HPV1a E7 small-molecule binders, primary screen, biochemical, small-molecule microarray, residues 1-88, 635 nm (AID 1129); conditions: small-molecule microarray binding, fluorescence 635 nm; higher = more signal
[13] = target: Focal adhesion kinase 1 (Homo sapiens) (UniProt Q05397); assay: small-molecule microarray binders of FAK, primary screen, biochemical, 635/667 nm fluorescence, BSA, DTT (AID 1130); conditions: PTK2 binding, 635 nm fluorescence, higher = more signal;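 further: composite of spot emission at 667 nm and signal to noise over triplicate slides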
[14] = system: Fibrinogen (Alexa647-labelled); assay: fibrinogen binders on compound microarrays, profiling panel, artefact control for SMM control-protein annotation, biochemical, small-molecule microarray, 635/667 nm fluorescence (AID 1131); conditions: fibrinogen-A647 binding fluorescence, higher = more signal;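 further: z-score merges 667 nm fluorescence with per-spot signal-to-noise over triplicate slides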
[15] = target: Follistatin (Homo sapiens) (UniProt P19883); assay: follistatin binders on small-molecule microarrays, primary screen, biochemical, small-molecule microarray, 635/667 nm fluorescence (AID 1132); conditions: FST binding, 635 nm fluorescence, higher = more signal
[16] = target: Fibroblast growth factor 2 (Homo sapiens) (UniProt P09038); assay: FGF2 binders on small-molecule microarrays, primary screen, biochemical, small-molecule microarray, 635/667 nm fluorescence (AID 1133); conditions: small-molecule microarray binding, FGF2, fluorescence 635/667; higher = more signal
[17] = mitochondrial membrane potential change in A549 cells, profiling panel, cell-based, JC-1 fluorescence, basal, 24 h, 100 nL (AID 1138); conditions: higher = more signal;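 further: A549 lung adenocarcinoma cells under basal conditions with no added stimulus; test concentration not given here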
[18] = system: Lefty1; assay: Lefty1 binders on small-molecule microarrays, primary screen, biochemical, small-molecule microarray, 635/667 nm fluorescence (AID 1139); conditions: small-molecule microarray binding, fluorescence 635/667; higher = more signal
[19] = system: wheat germ agglutinin (Triticum aestivum), Alexa647-labelled; assay: wheat germ agglutinin binders on compound microarrays, profiling panel, artefact control for SMM control-protein annotation, biochemical, small-molecule microarray, 635/667 nm fluorescence (AID 1140); conditions: WGA-A647 binding, 635 nm fluorescence, higher = more signal;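 further: score merges 667 nm feature emission with signal to noise over triplicate slides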
[20] = target: Luciferin 4-monooxygenase (Photinus pyralis) (UniProt P08659); assay: firefly luciferase enzyme inhibitors, primary screen, biochemical, luminescence, purified enzyme, 2006 set (AID 1141); conditions: SteadyGlo luminescence, 30 min, higher = more signal, called active from +8 up or from −8 down;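 further: cell-free assay with purified firefly luciferase at 100 ng per well in PBS; test concentration not given here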
Sequence of Luciferin 4-monooxygenase (Photinus pyralis) (P08659 whole entry, looked up): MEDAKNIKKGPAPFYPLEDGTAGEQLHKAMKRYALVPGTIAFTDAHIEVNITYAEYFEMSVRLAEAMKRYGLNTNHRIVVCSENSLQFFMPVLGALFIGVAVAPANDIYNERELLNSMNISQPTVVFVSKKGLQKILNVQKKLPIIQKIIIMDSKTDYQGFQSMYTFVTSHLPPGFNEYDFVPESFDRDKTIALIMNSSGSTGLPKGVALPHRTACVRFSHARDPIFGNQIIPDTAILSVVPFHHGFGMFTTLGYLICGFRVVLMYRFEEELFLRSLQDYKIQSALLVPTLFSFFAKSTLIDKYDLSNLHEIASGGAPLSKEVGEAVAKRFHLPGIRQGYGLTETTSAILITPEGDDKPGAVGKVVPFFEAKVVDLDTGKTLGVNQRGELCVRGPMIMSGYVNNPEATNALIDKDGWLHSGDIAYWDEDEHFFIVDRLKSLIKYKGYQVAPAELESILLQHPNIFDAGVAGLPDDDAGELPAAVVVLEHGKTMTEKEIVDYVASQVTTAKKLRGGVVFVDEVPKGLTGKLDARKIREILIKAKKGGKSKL

Sequence of Concanavalin-A (Canavalia ensiformis) (P02866 whole entry, looked up): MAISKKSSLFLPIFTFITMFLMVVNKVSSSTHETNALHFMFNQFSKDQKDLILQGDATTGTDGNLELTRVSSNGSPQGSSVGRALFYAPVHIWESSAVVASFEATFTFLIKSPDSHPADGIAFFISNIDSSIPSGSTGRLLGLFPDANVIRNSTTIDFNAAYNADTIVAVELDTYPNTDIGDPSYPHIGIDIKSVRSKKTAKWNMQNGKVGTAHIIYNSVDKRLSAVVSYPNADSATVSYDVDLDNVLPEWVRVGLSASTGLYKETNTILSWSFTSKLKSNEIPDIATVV
Sequence of Follistatin (Homo sapiens) (P19883 whole entry, looked up): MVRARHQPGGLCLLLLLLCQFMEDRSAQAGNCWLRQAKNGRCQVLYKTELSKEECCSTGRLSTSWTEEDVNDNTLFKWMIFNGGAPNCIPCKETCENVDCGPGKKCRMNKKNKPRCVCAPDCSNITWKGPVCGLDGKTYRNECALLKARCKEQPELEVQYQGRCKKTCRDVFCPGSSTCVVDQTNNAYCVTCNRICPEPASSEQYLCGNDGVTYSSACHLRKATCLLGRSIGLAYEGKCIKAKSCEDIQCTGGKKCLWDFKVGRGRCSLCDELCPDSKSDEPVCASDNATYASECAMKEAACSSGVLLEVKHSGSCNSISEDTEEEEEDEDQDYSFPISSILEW
Sequence of Albumin (Bos taurus) (P02769 whole entry, looked up): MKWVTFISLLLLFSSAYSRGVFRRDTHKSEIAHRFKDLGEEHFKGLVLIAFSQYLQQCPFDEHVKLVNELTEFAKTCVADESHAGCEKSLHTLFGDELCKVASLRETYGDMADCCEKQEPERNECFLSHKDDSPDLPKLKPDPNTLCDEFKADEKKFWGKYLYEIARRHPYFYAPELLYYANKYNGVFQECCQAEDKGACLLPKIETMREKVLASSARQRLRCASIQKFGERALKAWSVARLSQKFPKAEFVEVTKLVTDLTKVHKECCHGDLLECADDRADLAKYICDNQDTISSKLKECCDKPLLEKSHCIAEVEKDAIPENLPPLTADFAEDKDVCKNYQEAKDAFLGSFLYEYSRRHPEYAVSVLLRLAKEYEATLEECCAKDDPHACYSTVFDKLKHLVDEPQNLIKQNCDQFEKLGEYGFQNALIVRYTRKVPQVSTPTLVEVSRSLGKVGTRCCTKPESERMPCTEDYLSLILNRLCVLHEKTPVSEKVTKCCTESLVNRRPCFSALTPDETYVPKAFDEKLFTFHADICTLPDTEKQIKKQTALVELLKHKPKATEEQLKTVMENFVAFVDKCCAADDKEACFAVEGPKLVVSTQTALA
Sequence of Fibroblast growth factor 2 (Homo sapiens) (P09038 whole entry, looked up): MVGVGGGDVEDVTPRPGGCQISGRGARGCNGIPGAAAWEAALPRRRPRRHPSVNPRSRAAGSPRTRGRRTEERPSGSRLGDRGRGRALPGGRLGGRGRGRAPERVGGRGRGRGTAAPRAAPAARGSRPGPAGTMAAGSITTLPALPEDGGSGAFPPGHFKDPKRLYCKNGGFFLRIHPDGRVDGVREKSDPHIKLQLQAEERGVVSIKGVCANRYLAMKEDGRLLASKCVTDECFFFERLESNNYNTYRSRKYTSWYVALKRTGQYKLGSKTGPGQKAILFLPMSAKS
Sequence of Focal adhesion kinase 1 (Homo sapiens) (Q05397 whole entry, looked up): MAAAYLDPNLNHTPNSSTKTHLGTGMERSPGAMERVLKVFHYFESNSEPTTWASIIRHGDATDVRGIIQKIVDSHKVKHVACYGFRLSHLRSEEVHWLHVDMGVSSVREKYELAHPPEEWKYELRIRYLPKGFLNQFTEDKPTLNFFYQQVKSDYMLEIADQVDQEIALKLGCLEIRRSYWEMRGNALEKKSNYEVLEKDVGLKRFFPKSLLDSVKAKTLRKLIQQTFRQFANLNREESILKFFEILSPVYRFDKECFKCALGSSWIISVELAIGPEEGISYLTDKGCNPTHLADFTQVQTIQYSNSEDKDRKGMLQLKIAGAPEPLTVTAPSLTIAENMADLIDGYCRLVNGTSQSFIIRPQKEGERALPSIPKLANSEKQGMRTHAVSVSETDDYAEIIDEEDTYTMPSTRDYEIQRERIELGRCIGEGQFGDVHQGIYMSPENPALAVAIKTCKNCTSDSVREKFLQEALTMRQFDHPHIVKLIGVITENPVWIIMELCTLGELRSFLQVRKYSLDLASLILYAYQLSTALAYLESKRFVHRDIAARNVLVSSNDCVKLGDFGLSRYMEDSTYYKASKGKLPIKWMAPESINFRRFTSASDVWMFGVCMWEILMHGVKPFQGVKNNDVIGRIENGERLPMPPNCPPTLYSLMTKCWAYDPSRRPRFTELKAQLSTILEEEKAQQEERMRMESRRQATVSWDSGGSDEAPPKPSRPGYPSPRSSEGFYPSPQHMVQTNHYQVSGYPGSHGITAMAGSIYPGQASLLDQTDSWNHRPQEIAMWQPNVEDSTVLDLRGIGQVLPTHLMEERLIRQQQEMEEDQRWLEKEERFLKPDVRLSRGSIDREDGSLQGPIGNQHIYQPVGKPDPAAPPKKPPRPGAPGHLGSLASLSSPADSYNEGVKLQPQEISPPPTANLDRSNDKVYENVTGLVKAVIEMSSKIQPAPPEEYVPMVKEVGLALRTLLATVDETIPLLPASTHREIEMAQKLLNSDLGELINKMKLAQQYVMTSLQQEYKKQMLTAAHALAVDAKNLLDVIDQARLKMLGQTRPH

SMILES | composite z-score [1] | composite Z-score [2] | composite z-score [3] | composite z-score [4] | composite z-score [5] | composite z-score [6] | composite z-score [7] | composite z-score [8] | composite z-score [9] | composite z-score [10] | composite z-score [11] | composite z-score [12] | composite z-score [13] | composite z-score [14] | composite z-score [15] | composite z-score [16] | z-score [17] | composite z-score [18] | composite z-score [19] | z-score [20]
O=C1C[C@@](C(=O)NCc2ccccc2)(c2ccc([N+](=O)[O-])cc2)[C@@H](c2ccc(CO)cc2I)N1C1CCCCC1 | -0.13 | -0.0966 (inactive) | 0.446 | 0.202 | 0.448 | 1.15 | -0.0355 | 1.23 | 0.633 | 0.957 | 1.12 | 1.2 | 0.532 | 0.805 | 1.43 | 1.25 | -0.0219 | 0.721 | 0.411 | -1.2 (inactive)
C[C@H]1ON(c2ccccc2)[C@@H](c2ccccc2)[C@@H]1C(=O)N1C(=O)OC[C@@H]1c1ccccc1 | 0.0537 | 1.2 (inactive) | -0.0493 | -0.118 | 0.259 | 0.46 | -0.0222 | 0.44 | 0.424 | 0.0565 | 0.143 | 0.718 | 0.784 | 0.894 | 1.12 | 0.986 | -0.21 | 0.5 | 0.014 | 0.422 (inactive)
O=C1O[C@H](c2ccccc2)[C@H](c2ccccc2)N2[C@H]1[C@@H](C(=O)N1CCCCCCC1)[C@]1(C(=O)Nc3ccc(C#CCCO)cc31)[C@H]2c1ccc(OCCO)cc1 | 0.853 | 10.2 (active) | 2.34 | 1.12 | 1.11 | 5.12 | 1.12 | 1.37 | 1.62 | 1.19 | 2.99 | 1.36 | 5.23 | 0.97 | 1.52 | 1.27 | -0.421 | 1.92 | 1.64 | -0.264 (inactive)
COc1cc2c(cc1OC)CN(C(=O)[C@@H]1[C@H]3C(=O)O[C@H](c4ccccc4)[C@H](c4ccccc4)N3[C@H](c3ccc(OCCO)cc3)[C@@]13C(=O)Nc1ccc(C#CCCO)cc13)CC2 | 0.379 | 1.29 (inactive) | 0.81 | -0.0669 | 0.428 | 2.92 | 0.364 | 1.3 | 0.703 | 1.02 | 1.23 | 1.23 | 0.237 | 0.956 | 1.36 | 0.999 | -1.37 | 1.08 | 1.27 | -0.418 (inactive)
[N-]=[N+]=NCc1ccccc1[C@H]1OC(c2ccc(OCCCO)cc2)=N[C@@]1(Cc1ccccc1N=[N+]=[N-])C(=O)N1CCCCC1 | -0.0584 | -0.202 (inactive) | 0.374 | 0.104 | 0.559 | 2.97 | 0.608 | 1.29 | 0.0975 | 0.988 | 2.35 | 1.23 | 0.529 | 0.974 | 1.34 | 1.56 | 2.16 | 0.68 | 0.681 | -1.9 (inactive)
CCC[C@@H]1C[C@@]1(CCC)[C@@H](NC(=O)c1cccs1)c1ccc(Cl)cc1 | 0.259 | -0.222 (inactive) | -0.102 | -0.0617 | 0.247 | 0.855 | -0.199 | -0.0604 | -0.693 | -0.596 | -0.449 | -0.375 | -0.352 | 0.7 | -1.42 | -0.639 | -0.101 | -1.69 | 0.152 | -2.2 (inactive)
NC(=O)[C@H]1[C@@H]2C(=O)O[C@@H](c3ccccc3)[C@@H](c3ccccc3)N2[C@@H](c2ccc(O)cc2)[C@]12C(=O)Nc1ccc(C#CC3(O)CCCCCC3)cc12 | 0.0474 | 0.467 (inactive) | 0.205 | -0.0859 | 0.51 | 2.63 | 0.807 | 1.29 | 0.412 | 1.12 | 1.55 | 1.23 | 0.505 | 0.946 | 1.24 | 1.58 | -1.43 | 0.889 | 0.949 | 0.268 (inactive)
COCCOC(=O)N1C(=O)[C@@]2(c3cc(C#CCC(C(=O)OC)C(=O)OC)ccc31)[C@H](C(=O)N1CCCCCCC1)[C@H]1C(=O)O[C@H](c3ccccc3)[C@H](c3ccccc3)N1[C@@H]2c1ccc(O)cc1 | -0.0345 | 0.604 (inactive) | 0.996 | 0.222 | 0.387 | 2.34 | 2.4 | 1.31 | 1.29 | 0.783 | 2.63 | 1.16 | 0.598 | 0.59 | 1.07 | 1.5 | -0.909 | 0.972 | 1.13 | 0.414 (inactive)
C=CCOC(=O)[C@@H]1[C@H]2C(=O)O[C@H](c3ccccc3)[C@H](c3ccccc3)N2[C@H](c2ccc(OCCOC(=O)[C@H]3C[C@H]4C(=O)N[C@@H](Cc5ccccc5)C(=O)N4[C@H]3c3cccc(OCCO)c3)cc2)[C@@]12C(=O)Nc1ccc(I)cc12 | -0.868 | 0.111 (inactive) | 0.319 | -0.103 | 0.344 | 0.798 | 0.331 | 1.31 | 1 | 1.11 | 1.51 | 1.2 | 0.819 | 0.464 | 1.42 | 1.72 | -1.37 | 1.33 | 0.548 | -3.65 (inactive)
COc1ccc([Si](C)(C)[C@@H]2[C@@H](CCO)O[C@]3(C(=O)N(Cc4ccccc4)c4ccc(N5CCCCC5=O)cc43)[C@H]2C)cc1 | 0.375 | -0.364 (inactive) | 0.924 | -0.108 | 0.08 | 0.72 | 0.0284 | 1.31 | 0.212 | 1.12 | 1.47 | 1.17 | 1.61 | 0.734 | 1.13 | 0.634 | -0.167 | 0.788 | 0.184 | 0.0481 (inactive)
C=C(C(=O)CC[C@H](OC(=O)c1cccnc1)c1ccc(OCCO)cc1)C(C)C | 0.335 | -0.496 (inactive) | 0.0571 | -0.105 | 0.695 | 0.706 | 0.296 | 1.13 | 0.274 | 1.12 | 0.423 | 0.54 | 0.091 | 0.917 | 1.05 | 0.859 | 0.531 | 1.31 | -0.052 | -2.26 (inactive)
